# High-throughput results from PubChem BioAssay.
# Rows were chosen to be rich in hits. Some 7.4% of all compounds tested hit in one or more screens of this group.
# Rab9 promoter act: qHTS Assay for Rab9 Promoter Activators; Huh7 Rab9 promoter-luciferase reporter, luminescence, 24 h; Potency, µM (series often up to 9.22 µM), for the others: at the top dose activation, negative = inhibition, most hits filed as activators; 2.8% of 320,000 active; AID 485297, 2010; further: % of control where 0% means no effect; nearly all actives have a fitted effect of over 60% in size
#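 Luciferase signal after 10 min detection reagent at ambient indicates Rab9 promoter upregulation; stably transfected Huh7 cells were treated 24 h with compound in DMSO at 37 °C, 5% CO2.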
# NPC1 prom act: qHTS Assay for NPC1 Promoter Activators. Huh7 NPC1 promoter luciferase reporter, 24 h. Potency, µM (highest dose often 9.22 µM), for the others: at the top dose activation, usual class: activators. 2.4% of 320,000 active; further: % of control where 0% means no effect; nearly all actives have a fitted effect of over 60% in size
#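 Huh7 cells stably carrying NPC1 promoter–luciferase, plated in Opti-MEM with 10% FBS for 2 h, were exposed to compound in DMSO for 24 h at 37 °C; luciferase reagent was added for 10 min and luminescence read.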
# ELG1 genotox: qHTS screen for small molecules that induce genotoxicity in human embryonic kidney (HEK293T) cells expressing luciferase-tagged ELG1 | HEK293T ELG1-luciferase reporter, luminescence, 16 h | Potency, µM (titrated, usually from 46 µM), for the others: top-dose activity change, positive = activation, actives largely listed as activators | 1.3% of 330,000 active; further: % of control where 0% means no effect; nearly all actives have a fitted effect of over 60% in size
#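 HEK293T cells expressing luciferase-tagged ELG1 were exposed to compound or DMSO vehicle for 16 hr at 37 °C and 5% CO2. Luciferase activity was then measured with ONE-Glo after 30 min at room temperature.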
# SMN2 splice up: qHTS Assay for Enhancers of SMN2 Splice Variant Expression; 2.8% of 210,000 active; Potency, µM (titrated, usually from 46.1 µM), inactives show at the top dose activity change, positive = activation, most hits filed as activators; HEK293 SMN2-luciferase splicing reporter, luminescence, 30-36 h; AID 1458, 2008; further: % of control where 0% means no effect; nearly all actives have a fitted effect of over 55% in size
#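 HEK293 cells carry an SMN2 […]–luciferase reporter in which exon 7 inclusion puts luciferase in frame. Cells were plated 10-12 h before compound addition, then incubated 30-36 h at 37C. ONE-Glo luminescence was read; sodium butyrate at 4.5 mM final served as control.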
# FLuc modulator: qHTS profiling assay for firefly luciferase inhibitor/activator using purifed enzyme and Km concentrations of substrates (counterscreen for miR-21 project); Luciferin 4-monooxygenase (Photinus pyralis), P08659; purified FLuc, Km substrates, luminescence inhibition; Potency, µM (doses to about 57.5 µM), inactives show top-dose activity change, negative = inhibition, usual class: inhibitors; 6.9% of 360,000 active; AID 588342, 2011;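 further: plate controls were vehicle for no effect and reference inhibitor for full effect; nearly all actives have a fitted effect of over 55% in size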
# Target sequence (P08659 whole entry, looked up): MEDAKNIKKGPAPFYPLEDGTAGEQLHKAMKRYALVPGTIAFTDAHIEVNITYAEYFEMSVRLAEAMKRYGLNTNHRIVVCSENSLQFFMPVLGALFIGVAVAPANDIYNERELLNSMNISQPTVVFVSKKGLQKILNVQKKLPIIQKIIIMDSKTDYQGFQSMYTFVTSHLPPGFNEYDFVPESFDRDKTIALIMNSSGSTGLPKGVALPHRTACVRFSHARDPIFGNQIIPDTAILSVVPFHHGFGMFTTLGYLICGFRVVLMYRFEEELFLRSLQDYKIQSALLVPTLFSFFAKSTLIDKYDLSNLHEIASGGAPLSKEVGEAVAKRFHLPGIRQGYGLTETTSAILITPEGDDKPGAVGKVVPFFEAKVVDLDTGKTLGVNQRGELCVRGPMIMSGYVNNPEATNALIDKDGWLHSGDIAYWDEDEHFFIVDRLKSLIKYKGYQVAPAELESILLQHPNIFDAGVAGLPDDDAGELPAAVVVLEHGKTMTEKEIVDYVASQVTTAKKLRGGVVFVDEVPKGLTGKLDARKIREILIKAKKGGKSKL
#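 Biochemical qHTS of compounds, final roughly 60 µM downward over six points, against 10 nM purified firefly luciferase using Km concentrations of substrates (10 uM D-luciferin, 10 uM ATP) in Tris acetate pH 7.5 buffer; luminescence output.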
# The depositor's hits bear a star; ? = inconclusive; . = not tested or not shown; [ ] = dose if it differs, or a comment. The call rests on the fitted dose curve; in most records, active means well fitted curve in the direction sought with a large enough effect; inconclusive means small, poorly fitted or top-dose-only effect, or another doubt; inactive means no such curve, though single readings can be large; an effect the other way counts as inactive or inconclusive. Potency means the concentration at half of the fitted maximal effect.
SMILES,Rab9 promoter act,NPC1 prom act,ELG1 genotox,SMN2 splice up,FLuc modulator
CCN(CCCNC(=O)c1cc2c(=O)[nH]c3ccc(C)cc3c2s1)Cc1ccccc1,.,.,.,-13%,-1%
Cc1ccc(S(=O)(=O)N(CC(=O)Nc2ccc(F)cc2F)Cc2ccc(F)cc2)cc1,.,.,.,-15%,6%
Cc1ccc(C(=O)N/N=C\c2cc3c(cc2Br)OCO3)cn1,-6%,-7%,?,.,2%
Cc1ccc(-c2cc(C(=O)N/N=C\c3cnn(C)c3C)c3ccccc3n2)cc1C,25%,12%,?,1%,0.67µM*
C[C@H]1/C=C\CC(=O)NCc2cccc(c2)CNC(=O)N[C@H]1c1ccccc1,.,.,.,4%,.
O=[N+]([O-])c1ccccc1N/N=C/c1ccc2c(c1)OCO2,0.32µM*,0.5µM*,2.9µM*,2.8µM*,0.48µM*
COc1ccc2c(c1)cc1c(=O)n(CC(=O)NCCCc3ccccc3)nc(C)n12,.,.,.,3%,0%
Cn1nc(C(=O)NCc2cccc(Cl)c2)c2c1-c1ccccc1SC2,.,.,.,.,2%
COc1ccc(-c2cc(C(=O)NC3=NCCS3)c3ccccc3n2)cc1OC,?,13%,-6%,5%,9.5µM*
Cc1cc(/C=N/NC(=O)c2ccc(CN3CCOCC3)cc2)c(C)n1-c1ccccc1,-1%,1%,?,-51%,6.7µM*
Cc1cccc(Nc2nc3c(s2)CCCC3)c1,3.5µM*,?,?,28%[1.84 µM],4.8µM*
Cc1cc(C)cc(Nc2cc(C(=O)NCc3ccccc3)c3ccccc3n2)c1,.,.,.,-9%,4.8µM*
FC(F)(F)C1=Nc2cccc3cccc(c23)N1,0%,0%,-2%,.,?
Brc1ccc2[nH]c3c(c2c1)CCC3,2%,-4%,-3%,.,-3%
CCOCCOC(=O)COc1ccc2c(=O)c(Oc3ccc(OC)cc3)coc2c1,-9%,-1%,-4%,.,-2%
O=c1c2ccccc2c(/C=N/c2n[nH]c(CCCO)n2)c(O)n1-c1ccccc1Cl,-2%,-2%,1%,5%,17µM*
COC(=O)c1cc(C(=O)N2CCN(c3ccccc3OC)CC2)cc([N+](=O)[O-])c1,-12%,-5%,0%,.,21µM*
Cc1ccc2nc(SCC(=O)N3CCN(c4ccccc4)CC3)[nH]c2c1,-3%,1%,-8%,.,-11%
CCOC(=O)Cc1nn(CC)c(=O)c2ccccc12,-11%,-1%,2%,.,-1%
CCC/C=C(\CCC)C(NC(=O)c1ccccc1)c1ccc(C(=O)OC)cc1 (stereo not given),.,.,.,-38%,.
CCOC(=O)c1c(NC(=O)c2ccco2)sc2c1CCCC2,1%,9%,12%,-12%,3%
CSCc1ccc(C(=O)NCc2ccccc2)cc1,-3%,9%,3%,16%,27µM*
CCC(=O)c1cc2c(cc1NC(=O)c1ccc(C)cc1)OCCO2,0%,-2%,?,?,-1%
COc1ccc(C)c2sc(N3CCN(C(=O)c4ccco4)CC3)nc12,.,.,.,.,-12%
O=C1CC(c2ccc3c(c2)OCO3)Sc2nc3ccccc3n21 (stereo not given),18%,4µM*,?,?,1.5µM*
SMILES,Rab9 promoter act,NPC1 prom act,ELG1 genotox,SMN2 splice up,FLuc modulator
Cc1ccc(-c2cc(-c3nnc(SCC(=O)NC(C)C(C)C)n3N)c3ccccc3n2)cc1 (stereo not given),0%,0%,0%,-3%,8.5µM*
COc1ccc(CCNc2nc(-c3cccnc3)nc3ccccc23)cc1OC,-1%,0%,-3%,.,-18%
O=C(OCC(=O)N1CCOCC1)c1ccccc1OCc1ccccc1Cl,.,.,1%,.,.
CC1CCCN(c2ncnc3c2cnn3-c2ccc(F)cc2)C1 (stereo not given),.,.,.,.,0.17µM*
Cc1ccc(NC(=O)c2cnn(-c3ccccc3)c2C)cc1,0.4µM*,0.32µM*,1.5µM*,.,1.1µM*
CN(C)c1ccc(C(=O)OCC(=O)NCCCc2ccccc2)cc1,-2%[1.84 µM],-4%,1%,.,-14%
CCC(=O)NCCc1nc2cc(NC(=O)c3cccc(Br)c3)ccc2n1C,.,.,.,.,21µM*
Nc1nc(N)nc(CCCc2nc(N)nc(N)n2)n1,.,.,.,-4%[9.22 µM],.
O=C(CC(=O)c1cccc([N+](=O)[O-])c1)Nc1ccccc1Cl,12%,16%,3%,-12%,24µM*
Cc1nc(N2N=C(c3ccc(Cl)cc3)CC2c2ccco2)sc1C(=O)N(C)C (stereo not given),2%,-1%,1%,10%,15µM*
Cc1cc(N2CCN(C)CC2)nc2ccc(NC(=O)Nc3cccc(Cl)c3)cc12,.,.,.,.,13µM*
CN1CCN(c2ccc(NC(=O)c3ccc4ccccc4c3)cc2)CC1,0.56µM*,0.32µM*,1.8µM*,.,1.9µM*
COc1ccc(CCNC(=O)CCCn2c(=O)c3cccn3c3ccccc32)cc1OC,.,.,.,.,-1%
Cc1ccc(Cl)cc1NC(=O)CCCn1c(=O)c2cccn2c2ccccc21,.,.,.,.,12µM*
COc1ccc(-c2cc(C(=O)N3CCOCC3)c3ccccc3n2)cc1OC,-5%,-2%,-3%,.,?
CCOc1cc(/C=N/Nc2ccc(C(=O)O)cc2)ccc1OC(=O)c1ccccc1C,4µM*,1.4µM*,16%,.,?
Cc1ccc(Nc2nnc(SCC(=O)Nc3ncc(S(=O)(=O)c4ccc([N+](=O)[O-])cc4)s3)s2)cc1,18%,21%,?,0%,2.4µM*
COc1ccc(/C=N/NC(=O)c2nc(-c3ccccc3)n(-c3ccccc3)n2)cc1,-7%,-5%,-2%,4%,15µM*
Cc1c(Cl)cccc1NC(=O)CSc1cc(-c2ccccc2)ncn1,.,.,.,.,-5%
Cc1nc2oc3ccc(F)cc3c(=O)c2cc1C(=O)NC(C)(C)C,15%,1%,?,?,?
CCOC(=O)c1sc2ncn(CC(=O)Nc3ccc(F)cc3F)c(=O)c2c1C,.,.,.,-4%,-3%
O=C(Nc1ccc(S(=O)(=O)Nc2cnc3ccccc3n2)cc1)c1ccccc1Br,-9%,1%,0%,.,4%
N=c1oc2c3c4c(cc2cc1C(=O)Nc1ccccc1)CCCN4CCC3,?,?,?,10µM*,1.9µM*
COc1cc(NC(=O)N2CCN(c3cc(-c4noc(C)n4)ccc3C)CC2)cc(OC)c1OC,.,.,.,.,-7%
Fc1ccccc1CSc1nc2ncccc2[nH]1,?,?,10µM*,22µM*,15µM*
Fc1ccc(-c2onc3ccc(C4OCCO4)cc23)cc1,6%,6%,-5%,-12%,8.5µM*
Oc1cccc2ccc(SSc3ccc4cccc(O)c4n3)nc12,.,.,.,-10%[9.22 µM],.
CCCCC(=O)Nc1cccc(NC(=O)c2ccc(Br)o2)c1,?,2%,-2%,35µM*,5%[2.3 µM]
CCCCn1nc(NC(=O)c2cccs2)c2cc3ccccc3nc21,18%,-2%,-8%,.,24µM*
